# Target: Calmodulin-1 (Homo sapiens) (UniProt P0DP23)
# Test: calcium-bound CALM1 binders on microarrays, profiling panel, artefact control for SMM control-protein annotation, biochemical, small-molecule microarray, Cy5-labelled CALM1, plus calcium (AID 1112);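 further: score merges spot fluorescence with signal to noise from triplicate slides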
# Conditions: Cy5-CALM1 binding fluorescence, higher = more signal
row,Compound,composite z-score
1,CC(C)c1ccc(NN2C(C(O)c3ccc(N(C)C)cc3)C=CC3C(=O)N(c4ccccc4)C(=O)C32)cc1 (stereo unspecified),0.176
2,CC(C)NC(=O)[C@@H]1c2ccccc2C(=O)N(Cc2ccccc2)[C@H]1c1ccc(CO)cc1,0.477
3,CCOC(=O)C[C@H]1[C@H](OC(=O)c2ccccc2-c2ccccc2)[C@@H](NC(=O)Cc2ccc(OC)cc2)c2cc(OCCCO)ccc2N1C(=O)c1ccccc1,-0.317
4,Cc1ccc(S[C@]2(C(=O)O)CC(=O)N(C3Cc4ccccc4C3)[C@@H]2c2ccc(CO)cc2I)cc1,-0.196
5,CC(C)(C)OC(=O)CC[C@@]1(C(=O)NCCN2CCOCC2)N=C(c2ccc(OCCCO)cc2)O[C@@H]1c1ccccc1,0.53
6,CCCN1C(=O)[C@@]2(CCC(=O)OC(C)(C)C)N=C(c3ccc(OCCCO)cc3)O[C@H]2c2ccccc21,-0.38
7,COCCOC(=O)N1C(=O)[C@@]2(c3cc(C#CCC(C(=O)OC)C(=O)OC)ccc31)[C@H](c1ccc(O)cc1)N1[C@H](c3ccccc3)[C@H](c3ccccc3)OC(=O)[C@H]1[C@@H]2C(N)=O,-0.259
8,N#Cc1ccc(NN2C(C(O)c3ccc([N+](=O)[O-])cc3)C=CC3C(=O)N(c4ccccc4)C(=O)C32)cc1 (stereo unspecified),0.235
9,COCC(=C=CC[C@H](O)c1ccc(OCCO)cc1)C[C@H](O)c1cc(Cl)cc(Cl)c1O,-0.814
10,CCOC(=O)C1=CC[C@@H](c2ccccc2)N(S(=O)(=O)c2ccc(C)cc2)[C@H]1C(=O)OCC,0.289
11,CCCCCN1CC=CC23O[C@@H]4C=CCOC(=O)[C@@H]4[C@H]2C(=O)N(CCCO)[C@@H]3C1=O (stereo partly specified),0.487
12,C[C@]1(C(=O)NCc2ccccc2)c2ccccc2C(=O)N(Cc2cc(F)cc(C(F)(F)F)c2)[C@H]1c1ccc(CO)cc1,0.173
13,COc1ccc(C(O)C2C=CC3C(=O)NC(=O)C3N2Nc2ccccn2)cc1OCc1ccccc1 (stereo unspecified),0.0805
14,C=C(CCCC)C(=O)CC[C@H](OC(=O)c1cccnc1)c1cccc(OCCO)c1,-0.993
15,O=C1OCCC/C=C\[C@H]2OC34C=CCN(Cn5nnc6ccccc65)C(=O)[C@H]3N(CCCCCO)C(=O)[C@@H]4C12 (stereo partly specified),-0.388
16,CC(C)CNC(=O)[C@@H]1c2ccccc2C(=O)N(Cc2cc(C(F)(F)F)cc(C(F)(F)F)c2)[C@H]1c1ccc(CO)cc1,0.401
17,CC(C)(C)N1CC=CC23O[C@@H]4C=CCOC(=O)[C@@H]4[C@H]2C(=O)N(CCCCCO)[C@@H]3C1=O (stereo partly specified),-0.0669
18,CCOC(=O)C[C@H]1[C@H](OC(=O)c2ccc(-c3ccccc3)cc2)[C@@H](NC(=O)Cc2ccc(OC)cc2)c2cc(OCCCO)ccc2N1C(=O)c1ccc2ccccc2n1,-0.0431

row,Compound,composite z-score
1,COCCOC(=O)N1C(=O)[C@@]2(c3cc(C#CCNC(N)=O)ccc31)[C@H](c1ccc(O)cc1)N1[C@H](c3ccccc3)[C@H](c3ccccc3)OC(=O)[C@H]1[C@@H]2C(=O)Nc1nc2ccccc2s1,0.707
2,COc1ccc(C#Cc2ccc3c(c2)[C@]2(C(=O)N3)[C@H](C(=O)NC[C@H](O)c3ccccc3)[C@H]3C(=O)O[C@H](c4ccccc4)[C@H](c4ccccc4)N3[C@@H]2c2ccc(OCCO)cc2)cc1,-0.203
3,O=C1OCCC=C[C@H]2OC34C=CCN(Cc5ccccc5)C(=O)[C@H]3N(CCCO)C(=O)[C@@H]4C12 (stereo partly specified),0.0072
4,COC(=O)[C@@]1(Cc2ccccc2)N=C(c2ccc(OCCCO)cc2)O[C@H]1c1ccccc1N=[N+]=[N-],-1.07
5,COc1ccc(NN2C(C(O)c3ccc(OC)c(OCc4ccccc4)c3)C=CC3C(=O)N(C4CCCCC4)C(=O)C32)cc1 (stereo unspecified),0.63
6,C=CCC(OC(C)=O)[C@@H]1[C@@H](N(Cc2cccc3ccccc23)C(=O)c2cccc3ccccc23)c2cc(OCCCO)ccc2N1C(=O)c1ccc2ccccc2n1 (stereo partly specified),0.117
7,CC(C)CNC(=O)[C@@]1(c2ccc([N+](=O)[O-])cc2)CC(=O)N(CC23CC4CC(CC(C4)C2)C3)[C@@H]1c1ccc(CO)cc1I,-0.111
8,Cc1ccc(S[C@]2(C(=O)NCC(C)C)CC(=O)N(Cc3ccccc3Cl)[C@@H]2c2ccc(CO)cc2)cc1,-0.115
9,[N-]=[N+]=NCc1ccccc1C[C@]1(C(=O)O)N=C(c2ccc(OCCCO)cc2)O[C@H]1c1ccccc1,0.671
10,Cc1ccccc1C(O)C1C=CC2C(=O)N(C)C(=O)C2N1Nc1ccccc1 (stereo unspecified),1.06
11,O=C1O[C@H](c2ccccc2)[C@H](c2ccccc2)N2[C@H]1[C@@H](C(=O)N1CCN(c3ncccn3)CC1)[C@]1(C(=O)Nc3ccccc31)[C@H]2c1ccc(OCCO)cc1,-0.802
12,CCCCCN1CC=CC23O[C@@H]4/C=C\CCC(C)OC(=O)C4[C@H]2C(=O)N(CCCCCO)[C@@H]3C1=O (stereo partly specified),-0.561
13,CC(C)Cc1ccc(CN2CC[C@@H](NS(=O)(=O)c3ccccc3)C2)cc1,-0.859
14,C=CCC(OC(C)=O)[C@@H]1[C@@H](N(Cc2cccc3ccccc23)C(=O)c2ccc(C)cc2)c2cc(OCCCO)ccc2N1C(=O)Cc1ccc(OC)cc1 (stereo partly specified),-0.0943
15,CN1C(=O)C2C=CC(C(O)c3ccccn3)N(Nc3ccccc3)C2C1=O (stereo unspecified),-0.408
16,COc1cccc(C(=O)O[C@H]2CC[C@]3(C)C4=C(CCC3C2(C)C)[C@]2(C)CC[C@H]([C@H](C)CCCC(C)C)[C@@]2(C)CC4)c1 (stereo partly specified),-0.441
17,COc1ccc(C(=O)Nc2cccc(CN3C(=O)[C@@]4(O[C@@H](CCn5cc(CCO)nn5)[C@H]([Si](C)(C)c5ccc(OC)cc5)[C@H]4C)c4ccccc43)c2)cc1,0.308
18,O=C1N(CCS(=O)(=O)c2ccccc2)Cc2ccccc2C[C@]12N=C(c1ccc(OCCCO)cc1)O[C@@H]2c1ccccc1,0.422

# From PubChem BioAssay
